Source: PubChem
C diff HTS: C. difficile growth inhibitors, primary screen, HTS. growth activity, negative = inhibition, % at 16 µg/mL (by protocol). Clostridium difficile clinical isolate growth, OD600, 24 h; active compounds read low. hit rate 0.25% among 86,000. AID 1259249, 2017;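 active = mean growth activity at or below -80% and every replicate also at or below -80%; inconclusive = mean at or below -80% but some replicate above -80%; inactive = mean growth activity above -80%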
Pf Dd2 growth: P. falciparum Dd2 growth inhibitors, primary screen, SYBR Green fluorescence, single dose replicates | hit rate 2.3% among 94,000 | AID 1159554, 2015 | 72 h; active compounds read low | activity change, % at 10 µM; in the data active = activity change below about -80%; inconclusive = no clear call, values can overlap the other calls
T cruzi growth-1: T. cruzi intracellular proliferation inhibitors, primary screen, cell-based, beta-gal Tulahuen parasites, NIH3T3 host, luminescence; T. cruzi beta-gal in NIH3T3, GalScreen luminescence, 90 h; inhibition, % at 8.34 µM; hit rate 5.9% among 77,000;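 active = mean inhibition above about 93%, with at least 55% of replicates each passing it, limit read from the data, passing the limit was not always enough; inconclusive = only one of those two conditions holds; inactive = neither condition holds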
T cruzi growth-2: T. cruzi intracellular proliferation inhibitors, confirmation, cell-based, NIH3T3 host, beta-gal parasite, luminescence, cherry-pick; shares compounds with T cruzi growth-1; T. cruzi beta-gal in NIH3T3, GalScreen luminescence, 90 h; inhibition, % at 8.35 µM; hit rate 72% among 5,600; AID 651739, 2012;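 active = mean replicate inhibition above about 95% and at least 55% of replicates individually reaching it, limit read from the data; inconclusive = only one of the two criteria is met; inactive = neither criterion is met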
T cruzi growth-3: inhibitors of intracellular T. cruzi replication, confirmation, NIH3T3 host cells, beta-gal parasites, cherry-pick, set 2; inhibition, % at 2.09 µM; shares compounds with T cruzi growth-1; hit rate 21% among 5,600; T. cruzi beta-gal in NIH3T3, GalScreen luminescence, 90 h;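 active = mean inhibition above about 95%, with at least 55% of replicates also reaching it, limit read from the data; inconclusive = meets just one of the two conditions; inactive = meets neither condition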
3T3 cytotox: cytotoxicity in mouse NIH/3T3 fibroblasts, confirmation, cytotoxicity control for T. cruzi proliferation inhibitor project, cell-based, cherry-pick, single point. cytotoxicity (signal decrease), % at 8.35 µM. NIH/3T3 viability, CellTiter-Glo ATP luminescence, 90 h. shares compounds with T cruzi growth-1. hit rate 14% among 5,600;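 active = mean signal decrease across replicates above about 35% based on untreated-well scatter, with enough replicates individually passing, limit read from the data; inconclusive = no rule stated though some were filed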
NIH3T3 tox 2: NIH/3T3 fibroblast cytotoxicity, confirmation, cytotoxicity control, cell-based, cherry-pick, single point, set 2; shares compounds with T cruzi growth-1; NIH/3T3 viability, CellTiter-Glo ATP luminescence, 90 h; inhibition, % at 24.9 µM; hit rate 56% among 5,600; AID 651744, 2012;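 active = mean loss of cell viability signal at or above a set limit, and enough replicates individually reaching it; inconclusive = meets only the mean limit or only the replicate share; inactive = meets neither condition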
Each line names hits and unclear results; the compound was inactive in the other large screens (follow-up assays come after a bar, where shown); ! = not confirmed by another sample. Rows were chosen to be rich in hits. Some 6.8% of all compounds tested hit in one or more screens of this group.

CC(=O)N(C)C[C@H]1Oc2cc(C#CCN(C)C)ccc2S(=O)(=O)N([C@H](C)CO)C[C@@H]1C	T cruzi growth-1 inconclusive | T cruzi growth-2 inconclusive | T cruzi growth-3 inactive | 3T3 cytotox inactive | NIH3T3 tox 2 inactive
C[C@H](CO)N1C[C@H](C)[C@H](CN(C)Cc2ccccn2)Oc2cc(C#CC3CC3)ccc2S1(=O)=O	none
O=C(C[C@H]1CC[C@H]2[C@@H](COC[C@@H](O)CN2S(=O)(=O)c2cccc(F)c2)O1)NC1CCC1	none
C[C@H]1CN([C@@H](C)CO)S(=O)(=O)c2ccc(/C=C/c3ccccc3)cc2O[C@@H]1CN(C)C	none
C[C@H](CO)N1C[C@H](C)[C@@H](CN(C)S(=O)(=O)c2ccc(Cl)cc2)OCCCC[C@H](C)Oc2ccc(NC(=O)Nc3ccc(F)cc3)cc2C1=O	none
COc1ccc(-c2ccc3c(c2)[C@@H]2[C@@H](CCN2C(=O)C2CC2)[C@@H](CO)N3C)cc1	T cruzi growth-1 101 | T cruzi growth-2 107 | T cruzi growth-3 109 | 3T3 cytotox inactive | NIH3T3 tox 2 50
CC(C)NC(=O)N1[C@H](CO)[C@H](c2ccc(C#CC3CC3)cc2)[C@@H]1C#N	none
O=S(=O)(c1cccs1)N1CCCCN2[C@H](C1)[C@@H](c1ccc(Br)cc1)[C@@H]2CO	T cruzi growth-1 103 | T cruzi growth-2 104 | T cruzi growth-3 inactive | 3T3 cytotox inconclusive | NIH3T3 tox 2 inactive
C[C@H](NC(=O)C[C@H]1CC[C@@H]2[C@H](COC[C@@H](O)CN2C(=O)Nc2cccc(Cl)c2)O1)c1ccccc1	none
CNC(=O)C[C@@H]1CC[C@H]2[C@@H](COC[C@@H](O)CN2Cc2ccccc2F)O1	none (no result: T cruzi growth-1)
C[C@@H]1CCCCO[C@H](CN(C)C)[C@@H](C)CN([C@H](C)CO)C(=O)c2cc(NC(=O)Nc3ccc(C(F)(F)F)cc3)ccc2O1	none
C[C@H]1CN([C@@H](C)CO)C(=O)c2cccc(NC(=O)Nc3ccc(F)cc3)c2O[C@H]1CN(C)Cc1ccc(C(F)(F)F)cc1	none
C[C@@H]1CN([C@H](C)CO)S(=O)(=O)c2ccc(C#Cc3ccncc3)cc2O[C@@H]1CN(C)C(=O)Nc1ccc2c(c1)OCO2	none
COc1ccccc1NC(=O)N1CCCCN2[C@H](C1)[C@@H](c1ccc(C#CC3CC3)cc1)[C@@H]2CO	none (no result: T cruzi growth-1)
C[C@H](CO)N1C[C@H](C)[C@H](CN(C)C(=O)Nc2ccc(C(F)(F)F)cc2)Oc2ccc(NS(=O)(=O)c3ccc(Cl)cc3)cc2C1=O	none (no result: C diff HTS)
CN1c2ccc(-c3cccc(C#N)c3)cc2[C@@H]2[C@@H](CCN2S(=O)(=O)c2ccccc2F)[C@@H]1CO	T cruzi growth-1 92 | T cruzi growth-2 108 | T cruzi growth-3 inactive | 3T3 cytotox inconclusive | NIH3T3 tox 2 inactive
C[C@H]1CN([C@@H](C)CO)C(=O)Cc2cc(NC(=O)Cc3cn(C)c4ccccc34)ccc2O[C@@H]1CN(C)S(=O)(=O)c1ccc(Cl)cc1	none (no result: C diff HTS)
C/C=C/c1cnc2c(c1)C(=O)N([C@@H](C)CO)C[C@@H](C)[C@@H](CN(C)C(=O)Nc1ccc(F)cc1)O2	none (no result: T cruzi growth-1)
COc1ccc(S(=O)(=O)N2C[C@@H](O)COC[C@@H]3O[C@@H](CC(=O)NCc4ccc(Cl)c(Cl)c4)CC[C@H]32)cc1	T cruzi growth-1 168 | T cruzi growth-2 inactive | T cruzi growth-3 inactive | 3T3 cytotox inactive | NIH3T3 tox 2 42
COc1ccc2c3c(n(C)c2c1)[C@@H](CO)N(C(C)=O)CC31CN(C(=O)Nc2ccc(F)cc2)C1	none (no result: T cruzi growth-1)
